A short description of test [1]: optical density shifts of acrAB sulA E. coli – strain DRC41, OD650, 48 h, E. coli filamentation inducer project, primary screen (AID 1152).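 Further: E. coli MC1000 strain DRC41 lacking acrAB efflux pump and sulA.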 The conditions noted are these: higher = more signal, called active from +8 up or from −8 down.
Test [2] can be described thus: probe aLefty1 binding on compound microarray – biochemical, small-molecule microarray, 635/667 nm fluorescence, primary screen (AID 1153).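 Further: score merges spot fluorescence with signal-to-noise ratio from the scanned slide images.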 The conditions noted are these: higher = more signal.
Test [3] can be described thus: plasmodial surface anion channel blockers, osmotic lysis – cell-based, P. falciparum Indochina, OD700, 1 h, primary screen (AID 1154). To be noted: P. falciparum Indochina infected RBC osmotic lysis, higher = more signal, called active from +8 up or from −8 down.
Test [4] in a line: plasmodial surface anion channel blockers, osmotic lysis – cell-based, P. falciparum Indochina, OD700, 2 h, primary screen (AID 1155).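 Further: lysis reports solute entry through the parasite surface anion channel PSAC.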 The conditions noted are these: P. falciparum Indochina infected erythrocytes, higher = more signal, called active from +8 up or from −8 down.
Test [5] is described as follows: changes in parasitized red cell lysis, either direction – P. falciparum Indochina, OD700, 3 h, PSAC antagonist project, primary screen (AID 1156). The conditions noted are these: P. falciparum-infected erythrocytes, osmotic lysis, higher = more signal, called active from +8 up or from −8 down.
The nature of test [6]: plasmodial surface anion channel blockers, osmotic lysis – cell-based, P. falciparum Indochina, OD700, 18 h, primary screen (AID 1157). The conditions noted are these: P. falciparum Indochina infected erythrocytes, osmotic lysis OD700, 18 h; higher = more signal, called active from +8 up or from −8 down.
Test [7] can be described thus: S6 kinase pathway phospho-S6 level changes – cell-based, A549, cytoblot, luminescence, serum-stimulated, primary screen (AID 1158).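 Further: serum-stimulated A549 lung adenocarcinoma cells; signal is phosphorylated S6 detected by cytoblot immunostaining with HRP secondary.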 To be noted: 5 h, higher = more signal.
The target in test [8] is NADPH oxidase 2 (Homo sapiens) (UniProt P04839). In words: compounds shifting NOX2 Amplex Red fluorescence – cell-based, HEK293-NOX2, PMA-stimulated, NOX inhibitor project, primary screen (AID 1159). Further: test concentration not given here. The conditions noted are these: 45 min, higher = more signal, called active from +8 up or from −8 down.
Sequence of NADPH oxidase 2 (Homo sapiens) (P04839 whole entry, looked up): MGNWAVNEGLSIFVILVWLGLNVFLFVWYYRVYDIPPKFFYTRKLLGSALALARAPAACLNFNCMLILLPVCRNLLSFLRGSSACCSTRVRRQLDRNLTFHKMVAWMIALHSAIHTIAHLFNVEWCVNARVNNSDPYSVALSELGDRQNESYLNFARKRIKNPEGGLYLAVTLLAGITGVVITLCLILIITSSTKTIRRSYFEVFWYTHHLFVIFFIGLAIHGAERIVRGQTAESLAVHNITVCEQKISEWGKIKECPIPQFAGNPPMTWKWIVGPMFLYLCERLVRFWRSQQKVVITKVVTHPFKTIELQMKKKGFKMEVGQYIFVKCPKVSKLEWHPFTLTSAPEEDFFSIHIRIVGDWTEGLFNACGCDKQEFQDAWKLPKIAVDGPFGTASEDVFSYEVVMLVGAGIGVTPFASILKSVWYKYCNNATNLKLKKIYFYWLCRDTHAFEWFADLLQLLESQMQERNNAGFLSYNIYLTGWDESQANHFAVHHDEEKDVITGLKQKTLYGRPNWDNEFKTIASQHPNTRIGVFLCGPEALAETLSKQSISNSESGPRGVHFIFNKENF
The target in test [9] is NADPH oxidase 4 (Homo sapiens) (UniProt Q9NPH5). In words: compounds shifting NOX4 Amplex Red fluorescence – cell-based, HEK293-NOX4, tetracycline-induced, NOX inhibitor project, primary screen (AID 1160). To be noted: HEK293-NOX4, Amplex Red H2O2 fluorescence, 45 min; higher = more signal, called active from +8 up or from −8 down.
Sequence of NADPH oxidase 4 (Homo sapiens) (Q9NPH5 whole entry, looked up): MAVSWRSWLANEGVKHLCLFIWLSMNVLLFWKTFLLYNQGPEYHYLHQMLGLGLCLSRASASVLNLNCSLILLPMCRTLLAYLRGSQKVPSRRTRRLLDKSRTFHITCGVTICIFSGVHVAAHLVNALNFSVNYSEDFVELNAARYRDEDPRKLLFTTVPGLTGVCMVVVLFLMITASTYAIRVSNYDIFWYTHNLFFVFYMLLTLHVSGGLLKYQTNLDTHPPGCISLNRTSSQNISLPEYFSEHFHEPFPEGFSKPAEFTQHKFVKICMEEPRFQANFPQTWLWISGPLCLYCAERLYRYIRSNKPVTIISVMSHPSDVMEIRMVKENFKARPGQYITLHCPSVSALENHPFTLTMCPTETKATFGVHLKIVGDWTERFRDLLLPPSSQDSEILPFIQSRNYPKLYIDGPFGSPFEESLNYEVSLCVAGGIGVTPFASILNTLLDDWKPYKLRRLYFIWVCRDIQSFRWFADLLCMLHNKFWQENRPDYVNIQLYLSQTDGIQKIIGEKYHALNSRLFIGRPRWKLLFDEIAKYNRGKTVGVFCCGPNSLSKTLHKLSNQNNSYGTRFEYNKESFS
The target of test [10] is NADPH oxidase 5 (Homo sapiens) (UniProt Q96PH1). In words: compounds shifting NOX5 Amplex Red fluorescence – cell-based, HEK293-NOX5, NOX inhibitor project, primary screen (AID 1161). The conditions noted are these: HEK293-NOX5, ionomycin, 45 min, higher = more signal.
Sequence of NADPH oxidase 5 (Homo sapiens) (Q96PH1 whole entry, looked up): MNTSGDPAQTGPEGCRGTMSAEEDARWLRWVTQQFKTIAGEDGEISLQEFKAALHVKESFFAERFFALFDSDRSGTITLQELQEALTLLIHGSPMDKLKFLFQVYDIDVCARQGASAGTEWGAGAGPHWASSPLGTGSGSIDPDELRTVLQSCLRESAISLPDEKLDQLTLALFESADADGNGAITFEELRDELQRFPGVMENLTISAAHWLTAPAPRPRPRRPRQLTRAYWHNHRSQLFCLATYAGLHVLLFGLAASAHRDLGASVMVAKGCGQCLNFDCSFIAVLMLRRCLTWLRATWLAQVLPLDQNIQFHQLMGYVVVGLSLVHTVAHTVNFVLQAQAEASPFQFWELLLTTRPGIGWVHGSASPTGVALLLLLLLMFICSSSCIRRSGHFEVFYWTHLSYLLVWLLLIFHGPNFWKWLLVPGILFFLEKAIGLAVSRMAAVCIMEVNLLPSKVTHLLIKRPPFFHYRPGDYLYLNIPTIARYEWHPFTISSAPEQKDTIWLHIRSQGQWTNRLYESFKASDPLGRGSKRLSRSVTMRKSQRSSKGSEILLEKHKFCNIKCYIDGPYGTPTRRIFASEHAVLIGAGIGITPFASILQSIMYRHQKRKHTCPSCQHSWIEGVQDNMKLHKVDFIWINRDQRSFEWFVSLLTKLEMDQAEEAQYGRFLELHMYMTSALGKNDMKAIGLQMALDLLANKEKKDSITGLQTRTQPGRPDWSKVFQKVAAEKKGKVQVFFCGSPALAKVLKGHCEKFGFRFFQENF
A short description of test [11]: compound effects on lung adenocarcinoma cell viability – A549, calcein-AM fluorescence, 48 h, basal, profiling panel (AID 1162). Further: test concentration not given here. The conditions noted are these: higher = more signal.
Test [12] can be described thus: compound effects on differentiated 3T3-L1 adipocyte viability – cell-based, 3T3-L1 adipocytes, calcein-AM fluorescence, 48 h, basal, profiling panel (AID 1163). Further: test concentration not given here. The conditions noted are these: 3T3-L1 adipocytes viability, higher = more signal.
The nature of test [13]: compound effects on hepatocellular carcinoma cell viability – HepG2, calcein-AM fluorescence, 48 h, basal, profiling panel (AID 1164). Further: test concentration not given here. The conditions noted are these: higher = more signal.
Test [14] can be described thus: compound effects on multiple myeloma cell viability – MM1S, calcein-AM fluorescence, 48 h, basal, profiling panel (AID 1165).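 Further: viability of MM1S multiple myeloma cells under basal unstimulated conditions; test concentration not given here.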 To be noted: higher = more signal.
Test [15] is described as follows: calcein-AM signal in unstimulated myeloma cells – cell-based, calcein-AM fluorescence, 48 h, PK04 Diversity Set, profiling panel (AID 1166).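 Further: cells grown under basal conditions without added stimulus; test concentration not given here.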 To be noted: RPMI8226 myeloma viability, higher = more signal.
Test [16] is described as follows: JC-1 mitochondrial signal, unstimulated HepG2 cells – cell-based, JC-1 fluorescence, 24 h, 100 nL compound, profiling panel (AID 1167). Further: test concentration not given here. To be noted: HepG2 mitochondrial potential, higher = more signal.
Test [17] in a line: JC-1 mitochondrial signal, unstimulated adipocytes – cell-based, JC-1 fluorescence, 3T3-L1 adipocytes, 24 h, 100 nL compound, profiling panel (AID 1168). Further: test concentration not given here. To be noted: JC-1 mitochondrial fluorescence, higher = more signal, called active from +8 up or from −8 down.
Test [18] in a line: JC-1 mitochondrial signal, unstimulated myeloma cells – cell-based, JC-1 fluorescence, RPMI8226, 24 h, 100 nL compound, profiling panel (AID 1169). Further: test concentration not given here. To be noted: JC-1 mitochondrial potential fluorescence, higher = more signal.
The nature of test [19]: JC-1 mitochondrial signal, unstimulated MM1S myeloma – cell-based, JC-1 fluorescence, 24 h, 100 nL compound, profiling panel (AID 1170). Further: test concentration not given here. To be noted: MM1S mitochondrial potential, higher = more signal.
Test [20] is described as follows: resazurin metabolic signal in A549 cells – cell-based, resazurin fluorescence, 24 h, PK04 Diversity Set, profiling panel (AID 1171). Further: test concentration not given here. To be noted: A549 viability, higher = more signal, called active from +8 up or from −8 down.

The source made the active and inactive calls.

For the molecule `CN1C(=O)[C@@H]2[C@@H](CC(COc3ccccc3)=C3[C@@H](CCc4ccccc4)OB(O)C[C@@H]32)C1=O`, the z-score in test [1] was -0.759 (inactive); in [3], 4.5 (inactive); in test [4], 0.626 (inactive); in test [5], -0.488 (inactive); in test [6], 0.133 (inactive); in [7], -0.202. Moreover, the z-score in test [8] was 0.693 (inactive); in test [9], 0.41 (inactive); in test [10] it was 0.82; in test [11], 0.231; in [12] it was -0.477; in [13] it was -1.14. The z-score is -2.31 in test [14]; -0.802 in test [15]; -1.62 in test [16]; -0.0562 (inactive) in test [17]; 0.122 in test [18]; -0.904 in [19]. For the same molecule, the z-score in [20] was -0.453 (inactive). In addition, the composite z-score in test [2] is -0.191.
Consider `C=C(COC)/C(=C/C[C@@H](OC(C)=O)c1ccccc1OCCO)c1cnc2ccccc2c1`, for which the z-score in test [1] is -0.146 (inactive); in test [3] it was 28.1 (active); in test [4], 14.2 (active); in [5] it was 1.56 (inactive); in test [6] it was 1.71 (inactive); in [7], 0.413. For the same molecule, the z-score in [8] was -1.22 (inactive); in [9], -1.04 (inactive); in test [10], -0.792; in test [11], 0.106; in [12], 1.5; in test [13], -0.268. The z-score in test [14] is -2.48; in test [15], -1.14; in test [16], 0.23; in test [17], -0.433 (inactive); in [18], 0.328; in test [19], 1.4. Moreover, the z-score in [20] is -1.69 (inactive). The molecule also showed a composite z-score in test [2] of 0.267.
Consider `Cc1ccc(F)cc1S(=O)(=O)N[C@H]1CCN(Cc2ccc(OC(C)C)cc2)C1`, for which the z-score in test [1] is -4.19 (inactive); in test [3], 2.31 (inactive); in test [4], 0.709 (inactive); in test [5], 0.183 (inactive); in test [6], 0.526 (inactive); in [7], -0.227. Moreover, the z-score in test [8] is -1.11 (inactive); in [9] it was -0.777 (inactive); in test [10] it was -2.37; in test [11], 0.376; in test [12], -0.535; in test [13], -0.7. Further, the z-score was -1.4 in [14]; -1.93 in test [15]; -0.809 in test [16]; 0.416 (inactive) in [17]; 0.0436 in test [18]; -1.41 in test [19]. Moreover, in test [20], the z-score is -0.477 (inactive). In test [2], this molecule displayed a composite z-score of -0.241.
For the molecule `COc1ccc([Si](C)(C)[C@H]2[C@H](CC(=O)N3Cc4ccccc4C[C@H]3CO)O[C@@]3(C(=O)N(C)c4c(Br)cc(C)cc43)[C@@H]2C)cc1`, the z-score in [1] was -1.05 (inactive); in test [3], 9.31 (active); in test [4], 2.16 (inactive); in [5] it was 1.31 (inactive); in [6], 1.68 (inactive); in test [7], 0.0914. The z-score was 0.0544 (inactive) in test [8]; 0.794 (inactive) in test [9]; 0.136 in test [10]; -2.66 in [11]; 0.231 in test [12]; -4.66 in test [13]. The z-score in test [14] was -2.71; in test [15], -4.36; in test [16] it was -2.2; in test [17], 0.0243 (inactive); in [18] it was -1.12; in test [19], -2.31. Moreover, the z-score in test [20] was -2.92 (inactive). Further, the composite z-score in [2] stood at 0.297.
Take `COCCOC(=O)N1C(=O)[C@@]2(c3ccccc31)[C@H](C(=O)N1CCN(c3ncccn3)CC1)[C@H]1C(=O)O[C@H](c3ccccc3)[C@H](c3ccccc3)N1[C@@H]2c1ccccc1OCCO`: the z-score in test [1] is 2.86 (inactive); in test [3], 10 (active); in [4], 1.18 (inactive); in test [5] it was -0.427 (inactive); in [6], 0.0951 (inactive); in [7] it was 1.89. In addition, the z-score in [8] was 0.89 (inactive); in [9], 1.09 (inactive); in test [10] it was 0.791; in test [11], 1.14; in [12], 0.549; in [13], -0.0577. Moreover, the z-score in test [14] was 0.0079; in test [15], -0.203; in test [16], -0.195; in test [17] it was 0.204 (inactive); in test [18], -0.248; in test [19] it was -0.742. For the same molecule, the z-score in [20] is -0.166 (inactive). Further, the composite z-score in test [2] was determined as 0.867.
For the molecule `N#Cc1ccc(C(O)C2C=CC3C(=O)NC(=O)C3N2Nc2ccc(Cl)cc2Cl)cc1` (stereo not given), the z-score was -1.18 (inactive) in [1]; 13.7 (active) in [3]; 2.42 (inactive) in test [4]; 2.15 (inactive) in test [5]; 1.39 (inactive) in test [6]; -1.29 in test [7]. In addition, the z-score was -1.23 (inactive) in test [8]; -5.23 (inactive) in test [9]; -2.75 in test [10]; -0.918 in test [11]; 0.325 in [12]; -0.726 in test [13]. Further, the z-score in test [14] is -0.399; in [15], -0.408; in [16], -1.35; in test [17] it was -1.05 (inactive); in test [18], -0.356; in test [19] it was 0.153. Also, the z-score in [20] is -0.123 (inactive). Also, the composite z-score in [2] worked out at 0.243.
As for `NC(=O)N1C(=O)C2C(C1=O)C1C=C(CCCO)C2C(c2ccc(CN3CCCC3)cc2)N1Cc1cc2c(cc1Br)OCO2` (stereo not given), the z-score in test [1] is -0.272 (inactive); in test [3], 1.69 (inactive); in [4], 0.446 (inactive); in test [5] it was 0.604 (inactive); in test [6], 0.211 (inactive); in test [7], 0.106. Besides, the z-score in test [8] is -1.07 (inactive); in test [9] it was 0.731 (inactive); in test [10] it was 0.46; in test [11], -1.05; in [12], 0.201; in [13], -0.623. Also, the z-score is -0.0321 in test [14]; 0.124 in test [15]; -0.595 in test [16]; -0.472 (inactive) in test [17]; 0.159 in test [18]; 0.322 in test [19]. Also, the z-score in test [20] is -0.855 (inactive). In test [2], this molecule returned a composite z-score of -0.276.
In the case of `[N-]=[N+]=NCc1ccccc1[C@@H]1OC(c2ccc(OCCCO)cc2)=N[C@]1(Cc1ccccc1N=[N+]=[N-])C(=O)O`, the z-score is 0.0786 (inactive) in test [1]; 22.9 (active) in test [3]; 6.73 (inactive) in test [4]; 3.2 (inactive) in test [5]; 0.982 (inactive) in test [6]; 0.0708 in test [7]. Also, the z-score in test [8] was -1.51 (inactive); in [9], -0.241 (inactive); in [10], 0.58; in test [11] it was 0.143; in test [12] it was 1.47; in test [13] it was -0.567. In addition, the z-score in test [14] is -1.82; in test [15], -3.36; in [16], -1.44; in test [17] it was -1.48 (inactive); in test [18] it was -1.11; in test [19], 1.44. The z-score in test [20] is 0.54 (inactive). Also, in test [2], the composite z-score is 0.865.

These data come from PubChem BioAssay.
